We go through 40 compounds from PubChem BioAssay (NCATS).

SMILES strings stand for the structures. Several values for one entry are separate records, joined by “and”; a condition that tells them apart may be missing. Equal values may be shown once. Results filed as inconclusive are left out. Unmarked numbers belong to inactive results. Activity calls are given as the source filed them. The call rests on the fitted dose curve; in most records, active means well fitted inhibition curve with a large enough effect; inconclusive means small, poorly fitted or top-dose-only effect; inactive means flat fitted curve, though single readings scatter.
On the % scale 0 is the no-effect control and ±100 the full control effect; potency means the concentration at half of the fitted maximal effect.

This assay is described as follows: qHTS assay for small molecule disruptors of mitochondrial membrane potential screened against the NCATS CANVASS Library (AID 1347389). Further: nearly all actives have a fitted effect of over 60% in size. The conditions noted are these: HepG2 mitochondrial membrane potential, m-MPI red/green ratio, 1.5 h; series mostly up to 46.1 µM; activity change, negative = depolarization: at the top concentration. From the text:
Natural products and their derivatives continue to be wellsprings of nascent therapeutic potential. However, many laboratories have limited resources for biological evaluation, leaving their previously isolated or synthesized compounds largely or completely untested. To address this issue, the Canvass library of natural products was assembled (https://tripod.nih.gov/canvass), in collaboration with academic and industry researchers, for quantitative high-throughput screening (qHTS) across a diverse set of cell-based and biochemical assays. The pure (>85% purity by liquid chromatography/mass spectrometry [LC/MS]) Canvass library of 346 natural products were submitted by 45 academic laboratories and companies around the world. We collected pure natural products to circumvent deconvolution and structure elucidation due to time and resource limitations. The library was formatted into 1536-well plates and evaluated in 50 qHTS (in an 11-pnt concentration series) bioassays with broad scope of disease-relevant mechanisms. The resulting data set from 50 different assays was then systematically analyzed to identify overall trends and specific natural products with interesting biological activities. Reported herein are the results of each individual qHTS and their corresponding assay protocol. In healthy cells, the mitochondria are polarized and mitochondrial-membrane potential indicator (m-MPI) accumulates in the mitochondria as red fluorescent aggregates (emission at 590 nm). As the mitochondrial membrane depolarizes, m-MPI red-colored J-aggregates are converted to green fluorescent monomers (emission at 535 nm) and released from mitochondria into the cytosol. In response to mitochondrial depolarization, the red-to-green fluorescence ratio decreases. National Center for Advancing Translational Sciences (NCATS), Rockville, MD National Institute of Health (NIH), Bethesda, Maryland
Mitochondrial membrane potential protocol: 2,000 HepG2 cells in 5 uL/well were dispensed into black, clear-bottom 1536-well plates using a Multidrop Combi (Thermo Scientific) dispenser. The assay plates were incubated overnight at 37C to allow cells to attach to the wells, followed by the transfer of 23 nL compound or DMSO vehicle by a pin tool (Kalypsys). The plates were incubated for 1 hr at 37C and 5% CO2, followed by the addition of 5 uL of 2X Mito-MPS dye (BD Biosciences) into each well using Flying Reagent Dispenser (Aurora Discovery) and then following 30 min incubation at 37C. Fluorescence intensity (490nm excitation and 535nm emission for monomers; and 540nm excitation and 590nm emissions for aggregates) was measured using an Envision plate reader.
With `C/C(=C\[C@H](C)C(=O)CCCC1CC(=O)NC(=O)C1)[C@@H]1OC(=O)/C=C/CC/C=C/[C@H](O)[C@@H](O)[C@@H]1C`, the “activity change, negative = depolarization” value (shortened to “activity change”) was 4.6%.

Turning to `C/C(=C\[C@@H](C)CC/C=C/CC/C=C/C(=O)O)[C@@H](O)[C@H](C)C(=O)CCCC1CC(=O)NC(=O)C1`, the “activity change” value was 9.5%.

As for `C[C@@]1(CCC(=O)Nc2c(O)ccc(C(=O)O)c2O)C(=O)C=C[C@]23C[C@H]4C[C@H](O[C@@]4(C)C2)C31` (stereo not given in full), the “activity change” value is 14.9%.

Take `CN1CC[C@@]2([C@@]34CCN(C)[C@@H]3Nc3ccccc34)c3ccccc3N[C@@H]12`: the “activity change” value is 3.92%.

With `CN1CC[C@]2(c3cccc4c3N[C@H]3N(C)CC[C@@]43[C@]34CCN(C)[C@H]3Nc3ccccc34)c3ccccc3N[C@H]12`, the “activity change” value is 26.1%.

For `CC(C)=CCC/C(C)=C/Cc1cc([C@@H]2CC(=O)c3c(cc(O)c(CC=C(C)C)c3O)O2)ccc1O`, the Potency was 23.4 µM (active).

For `COc1cc2c(cc1OC)[C@@H](c1ccc3c(c1)OCO3)C(C)[C@@H](C)C2=O` (stereo not given in full), the “activity change” value is -18.4%.

As to `C=CC(C)(C)C(=O)[C@@H](C)[C@@H]1CC[C@@](C)(C=C)O1`, the “activity change” value is 4.97%.

Turning to `CC[C@@H](c1cc(OC)c(OC)cc1OC)[C@H](C)[C@@H](/C(C)=C/c1cc(OC)c(OC)cc1OC)c1cc(OC)c(OC)cc1OC`, the Potency is 23.4 µM (active) and 20.9 µM (active).

`C=C[C@@]1(C)CC[C@@H]([C@H](C)C(C)=O)O1`: the “activity change” value was -0.974%.

Take `C[C@@]12CCC[C@@](C)(C(=O)O)[C@H]1CC[C@@]13C[C@@H](CC[C@H]12)[C@](C)(O)C3`: the “activity change” value is 3.05%.

As for `C/C1=C/[C@@H](C)[C@H](O)C/C=C/CC/C=C/C(=O)O[C@@H]1[C@H](C)C(=O)CCCC1CC(=O)NC(=O)C1`, the “activity change” value is 18.1%.

For the compound `C[C@H]1CCC2(OC1)O[C@H]1C[C@H]3[C@@H]4CC(=O)[C@]5(O)C[C@H](O)CC[C@@]5(C)[C@H]4CC[C@@]3(C)[C@H]1[C@H]2C` (stereo not given in full), the “activity change” value was -6.9%.

Turning to `C=C[C@@](C)(O)CC[C@@H]1[C@@]2(C)CCCC(C)(C)[C@@H]2CC[C@@]1(C)O`, the “activity change” value is 3.38%.

Consider `C=C(Cl)[C@](Cl)(CBr)CC[C@@H](Br)C(C)(C)Cl`, for which the “activity change” value was -25.9%.

As to `O=Cc1ccc2n1C[C@]1(OC2)O[C@H](CO)[C@@H](O)[C@@H]1O`, the “activity change” value was -9.04%.

As for `CC[C@@H]1C[C@@]2(CC)OC(=O)[C@@]3(CC)[C@H](CC)[C@@H]1[C@@H]23`, the “activity change” value was 1.15%.

For `C=C[C@]1(C)CC[C@@H]([C@H](C)C(=O)/C=C/C(C)(C)O)O1`, the “activity change” value is 3.61%.

On to `COC(=O)c1cc2cc3c(c(O)c2c(=O)o1)OC1(CC3)CC2=C(O1)C(=O)c1c(O)c(OC)cc(OC)c1C2=O` (stereo not given), for which the Potency is 3.31 µM (active).

On to `C=C(C)C(=O)O[C@H]1C[C@@]2(C)OC(=CC2=O)/C(C)=C\[C@H]2OC(=O)C(=C)[C@H]12`, for which the Potency is 18.6 µM (active).

As for `COc1c(O)cc2c(c1O)C(=O)c1c(coc1C)C2=O`, the Potency is 10.5 µM (active).

Consider `CN1CCc2cc3c(c4c2C1(C)C(=O)c1cc(O)ccc1-4)OCO3` (stereo not given), for which the “activity change” value is -9.51%.

As to `COc1cc(C2C3=C(Cc4cc5c(cc42)OCO5)C(=O)OC3)cc(OC)c1OC` (stereo not given), the “activity change” value is -1.35%.

With `COc1cc2oc3ccccc3c(=O)c2cc1OC`, the “activity change” value was -24.8% [at 91.4 µM].

On to `C=C1CC[C@@H](O[C@H]2C[C@@](O)([C@H](C)NC(=O)c3[nH]c(C)c(Cl)c3Cl)[C@H](O)[C@@H](C)O2)[C@@H]2C=C[C@H](C)C(/C(O)=C3/C(=O)[C@H](C(C)C)N([C@@H]4O[C@H](C)[C@H](OC(N)=O)[C@H](OC(C)=O)[C@@H]4OC)C3=O)[C@@H]12` (stereo not given in full), for which the Potency is 16.6 µM (active).

Regarding `C/C(=C\[C@@H](C)CC/C=C/CC/C=C/C(=O)O)[C@H](O)[C@H](C)C(=O)CCCC1CC(=O)NC(=O)C1`, the “activity change” value was 0.592%.

With `CN1CC[C@@]23c4ccccc4N[C@@H]1[C@@]21CCN(C)[C@@H]3Nc2ccccc21`, the “activity change” value was 4.45%.

`C/C(=C\CC[C@@H](C)[C@H]1CC[C@]2(C)C3=CCC4C(C)(C)[C@@H](O)C[C@@H](O)[C@]4(C)C3[C@H](O)C[C@@]12C)CO` (stereo not given in full): the “activity change” value was 5.23%.

Take `COC12OC1(C13OC1(OC)C(=O)c1cc4cc(C)oc(=O)c4c(O)c1C3O)C(O)c1c(cc3cc(C)oc(=O)c3c1O)C2=O` (stereo not given): the “activity change” value was 2.6%.

Consider `C[C@@H]1CC[C@]2(C(=O)O)CC[C@]3(C)C(=C2[C@H]1C)CC[C@@H]1[C@@]2(C)CC[C@H](O)C(C)(C)[C@@H]2CC[C@]13C`, for which the “activity change” value was 1.62%.

As to `CC(C)=CC[C@H]1C[C@@]2(CC=C(C)C)C(=O)[C@](CC=C(C)C)(C(=O)C(C(=O)c3ccccc3)=C2O)C1(C)C`, the Potency is 7.41 µM (active).

In the case of `CCC(C)=C1OC(=O)[C@H](C)[C@H](O)[C@H](Cc2cccnc2)NC(=O)C(NC(=O)c2ncccc2O)C(C)OC1=O` (stereo not given in full), the “activity change” value was 5.32%.

For the compound `C/C=C(/C)c1c(Cl)c(O)c(C)c2c1Oc1c(Cl)c(O)c(Cl)c(C)c1C(=O)O2`, the Potency was 8.31 µM (active).

For the compound `COc1cc2c(cc1OC)[C@@H](c1ccc3c(c1)OCO3)C(C)C(C)C2=O` (stereo not given in full), the “activity change” value was 7.69%.

`C/C=C/c1cc2c(c(=O)o1)C(=O)[C@@H](O)[C@H](C)O2`: the “activity change” value was -6.3%.

For the compound `COc1ccc([C@@H]2CC(=O)c3c(cc(O)c(C/C=C(\C)CCC=C(C)C)c3O)O2)cc1`, the Potency was 3.84 µM (active).

On to `CN1CC[C@]23c4ccccc4N[C@H]1[C@]21CCN(C)[C@H]3Nc2ccccc21`, for which the “activity change” value was -0.892%.

Turning to `C[C@@]12C[C@@H](C[C@@H]3C(=O)O[C@@H](c4ccoc4)[C@H](OC(=O)c4ccccc4)[C@@H]31)OC2=O`, the “activity change” value is 2.84%.

In the case of `O=C1CC2OCC=C3CN4C5CC3C2[C@@H]2N1c1ccccc1[C@]52C[C@@H]4C1=C[C@H]2C3CC4N(CC[C@@]45c4ccccc4N(C1=O)[C@@H]25)C/C3=C/CO` (stereo not given in full), the “activity change” value is -14.7%.

On to `CC(CCC[C@]1(C)C(=O)C=C[C@@]23C[C@]4(C)O[C@@H](C[C@@H]4[C@H]2O)C31)C(=O)O` (stereo not given in full), for which the “activity change” value was -0.37%.
